# Hits are enriched below; roughly 10% of the tested compounds scored in any of these assays.
# G9a block – qHTS Assay for Inhibitors of Histone Lysine Methyltransferase G9a; Potency, µM (highest dose often 102 µM), for inactives: at the highest dose activity, negative = inhibition, actives largely listed as inhibitors; G9a H3K9 monomethylation, AlphaScreen, 2 h; Histone-lysine N-methyltransferase EHMT2 (Homo sapiens), Q96KQ7; 350,000 compounds, 8.8% hits; AID 504332, 2011; note: potency is the fitted concentration of half-maximal effect; % is set by controls: 0 for no effect and ±100 for the full control effect; nearly all actives have a fitted effect of over 75% in size
#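 AlphaScreen detection with an anti-monomethyl H3K9 antibody quantified product after a 2 h room-temperature reaction containing 500 nM biotinylated H3K9 peptide, 20 µM SAM and 20 nM enzyme, which had been preincubated 15 min with compound.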
# JMJD2A Tudor – qHTS Assay for Inhibitors of JMJD2A-Tudor Domain; Lysine-specific demethylase 4A (Homo sapiens), O75164; AlphaScreen JMJD2A-Tudor / H3K4me3 peptide binding; Potency, µM (doses to about 114 µM), inactives show top-dose activity change, negative = inhibition, actives largely listed as inhibitors; 390,000 compounds, 4.4% hits; note: potency is the fitted concentration of half-maximal effect; % is set by controls: 0 for no effect and ±100 for the full control effect; nearly all actives have a fitted effect of over 50% in size
# CtBP-E1A inh – qHTS Assay for Inhibitors of the CtBP/E1A Interaction. AlphaScreen GST-E1A/His-CtBP binding, 1536-well; active compounds read low. activity change, % (test concentration not listed). 340,000 compounds, 0.49% hits; in the data active = activity change below about -65%; inconclusive = mostly about -30% to -63%; note: % is set by controls: 0 for no effect and ±100 for the full control effect
#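 GST-E1A and His-tagged CtBP (125 nM each as 5X stock) were preincubated with pin-transferred compound for 2 h at 37 °C in the dark, then glutathione donor and nickel acceptor beads were added for 1 h before AlphaScreen reading.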
# Six1-Eya2 blk – qHTS Assay for Inhibitors of the Six1/Eya2 Interaction. Homeobox protein SIX1 (Homo sapiens) + Protein phosphatase EYA2 (Homo sapiens), …. AlphaScreen GST-Six1/His-Eya2 binding, biochemical; active compounds read low. activity change, % (test concentration not listed). 360,000 compounds, 0.56% hits. AID 651725, 2012; in the data active = activity change below about -65%; inconclusive = mostly about -30% to -63%; note: % is set by controls: 0 for no effect and ±100 for the full control effect
# Target sequence (O00167 whole entry, looked up): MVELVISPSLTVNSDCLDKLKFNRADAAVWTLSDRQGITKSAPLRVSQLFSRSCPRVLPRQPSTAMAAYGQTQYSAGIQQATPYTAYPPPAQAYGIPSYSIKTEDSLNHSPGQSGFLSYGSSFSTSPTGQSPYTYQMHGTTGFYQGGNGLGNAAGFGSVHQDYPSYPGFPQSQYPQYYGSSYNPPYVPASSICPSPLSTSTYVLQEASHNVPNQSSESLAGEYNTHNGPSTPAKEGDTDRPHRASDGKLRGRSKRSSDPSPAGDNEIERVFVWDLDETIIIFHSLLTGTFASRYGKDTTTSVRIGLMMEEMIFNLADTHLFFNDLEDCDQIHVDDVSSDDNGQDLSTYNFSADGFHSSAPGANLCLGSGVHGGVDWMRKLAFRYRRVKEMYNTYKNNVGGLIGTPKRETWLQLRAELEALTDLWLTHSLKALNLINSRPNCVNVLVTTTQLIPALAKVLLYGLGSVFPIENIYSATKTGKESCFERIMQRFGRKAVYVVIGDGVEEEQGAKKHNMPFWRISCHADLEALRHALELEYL
# Target sequence (Q15475 whole entry, looked up): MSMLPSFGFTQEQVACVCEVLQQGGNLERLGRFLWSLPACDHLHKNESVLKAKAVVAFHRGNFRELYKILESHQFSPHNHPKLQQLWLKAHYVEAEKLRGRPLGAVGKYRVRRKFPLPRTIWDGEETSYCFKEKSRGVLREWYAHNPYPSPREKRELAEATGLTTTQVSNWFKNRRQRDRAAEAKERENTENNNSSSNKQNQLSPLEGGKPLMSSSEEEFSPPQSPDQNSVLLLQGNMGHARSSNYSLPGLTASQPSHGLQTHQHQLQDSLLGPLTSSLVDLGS
#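 GST-Six1 + His-Eya2 (5X stock: 250/500 nM); Tris pH 8.0, 300 mM NaCl, 0.05% BSA, 0.02% Tween 20; GSH donor/Ni acceptor beads; 1 h 37 °C dark; AlphaScreen readout.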
# BAZ2B inh – qHTS Assay for Inhibitors of BAZ2B | Bromodomain adjacent to zinc finger domain protein 2B (Homo sapiens), Q9UIF8 | AlphaScreen BAZ2B-H3K14Ac peptide displacement | Potency, µM (series often up to 114 µM), for inactives: top-dose activity change, negative = inhibition, actives largely listed as inhibitors | 360,000 compounds, 4.4% hits; note: potency is the fitted concentration of half-maximal effect; % is set by controls: 0 for no effect and ±100 for the full control effect; nearly all actives have a fitted effect of over 60% in size
#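 Inhibition is scored as reduced AlphaScreen emission. The BAZ2B/b-H3(5-23)K14Ac complex (50 nM each) in PBS pH 7.4, 0.01% Tween-20 meets compound (up to 110 uM) for 30 min at RT before bead addition.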
# HP1b chromo inh – HTS for Inhibitors of HP1-beta Chromodomain Interactions with Methylated Histone Tails. AID 540317, 2011. AlphaScreen HP1-beta / biotin-H3K9me3 peptide binding. Potency, µM (series often up to 114 µM), for inactives: at the top dose activity change, negative = inhibition, hits mostly inhibitors. Chromobox protein homolog 1 (Homo sapiens), P83916. 390,000 compounds, 0.56% hits; note: potency is the fitted concentration of half-maximal effect; nearly all actives have a fitted effect of over 70% in size
#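 AlphaScreen: HP1-beta (50 nM) preformed 30 min with biotin-H3(1-18)K9me3 peptide (50 nM) in PBS pH 7.4, 0.01% Tween-20. Compound added for 30 min at RT, then streptavidin donor/nickel chelate acceptor beads (10 ug/mL) for 30 min.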
# Numbers without * were called inactive; ? = inconclusive; · = no result shown; [ ] = remark or other dose. Unless noted, calls come from the whole dose curve; as a rule, active = well fitted inhibition curve with a large enough effect; inconclusive = small, poorly fitted or top-dose-only effect; inactive = no such curve, though single readings can be large or run the other way.
SMILES,G9a block,JMJD2A Tudor,CtBP-E1A inh,Six1-Eya2 blk,BAZ2B inh,HP1b chromo inh
O=C(O)c1ccc2c(c1)C(=O)/C(=C/c1ccccc1)C2=O,13µM*,?,-6,?,50µM*,45µM*
Cc1nc2ccn(Cc3cccs3)c(=O)c2cc1C(=O)N1CCN(c2ccccc2)CC1,-8%[59 µM],-24%,·,·,-26%,18%
Cc1ccc(/C=N/N2CCN(Cc3ccccc3)CC2)cc1,?,79µM*,?,-25,?,-16%
O=C1C=C(NCc2ccc3c(c2)OCO3)CC(c2ccccc2)C1 (centres undefined),3%,-2%[57.1 µM],-14,6,-2%,25%
O=[N+]([O-])c1cc2c(cc1/C=N/n1c(-c3ccccc3)n[nH]c1=S)OCO2,1.4µM*,4µM*,?,-3,?,?
O=S(=O)(Cc1ccccc1)NCc1cccnc1,?,-5%,-6,5,-2%,19%
CCOC(=O)c1nc(C)[nH]c1C(=O)OCC,?,18µM*,-11,0,79µM*,7%
CC(=O)Nc1ccc(NC(=O)COC(=O)c2ccccc2SCC(=O)N2CCCC2)cc1,18µM*,-23%,0,1,4%,25%
COc1ccc(Cc2nc3ccc(C(=O)N4CCCCC4CCO)cc3o2)cc1 (centres undefined),-4%,?,-5,-5,-5%,18%
COc1ccc(-n2nnnc2C2CCN(S(=O)(=O)c3ccc(NC(C)=O)cc3)CC2)cc1,10%[59 µM],-21%,·,·,1%,11%
COCc1cc(C)nc(OCC(=O)N/N=C/c2ccccc2O)c1C#N,47%,-15%,-84*,-91*,79µM*,34%
CN1CCN(c2ccc(C(=O)c3ccc(Br)cc3)cc2[N+](=O)[O-])CC1,45µM*,22µM*,-29,-21,40µM*,?
FC(F)(F)c1ccccc1NC(=S)NN=C1CCCCCC1,8.9µM*,50µM*,-12,-12,50µM*,-16%
Cc1ccc(NS(=O)(=O)c2cc3c(cc2C)NC(=O)CO3)cc1C,·,-15%,·,·,·,·
NS(=O)(=O)c1cccc(NC(=S)NCc2ccc3c(c2)OCO3)c1,50µM*,-20%,-13,7,-19%,3%
CC1(C)CC(=O)C/C(=N/Nc2nc3ccccc3s2)C1,50µM*,?,2,-12,?,14%
COc1ccc(CNc2oc(COc3cccc(C)c3)nc2C#N)cc1,5µM*,?,·,·,14µM*,?
Cc1ccc(-n2c(N)c(C(=O)NCc3cccnc3)sc2=S)cc1,10µM*,-23%,1,0,0%,?
FC(F)(F)c1ccc(Cl)c(-n2c(-c3cc(C4CC4)[nH]n3)n[nH]c2=S)c1,8.9µM*,?,-9,-18,-20%,13%
NC(=O)C1CCN(C(=O)c2ccccc2NC(=O)c2nsc3ccccc23)CC1,8%[59 µM],0%,·,·,2%,24%[57 µM]
Clc1cccc(CNc2cc(-c3ccccc3)nc3nncn23)c1,5%[59 µM],-1%,·,·,3%,37%
O=C(N/N=C/c1cccc(F)c1)c1cc(-c2ccco2)nc2ccccc12,?,?,-1,-29,6.3µM*,28µM*
CC1CCC/C(=N\NC(=S)Nc2ccccc2)C1 (centres undefined),7.9µM*,79µM*,-12,-19,?,-13%
CCc1nnc(NS(=O)(=O)c2ccc(NC(=S)NC(=O)/C=C/c3ccccc3)cc2)s1,?,79µM*,5,-17,?,-29%
COC(=O)/C=C1/SC(=NC(=O)c2ccc(Cl)cc2)NC1=O,·,?,5,7,·,-14%
SMILES,G9a block,JMJD2A Tudor,CtBP-E1A inh,Six1-Eya2 blk,BAZ2B inh,HP1b chromo inh
Cc1cccc(NC(=O)CSCC(=O)Nc2ccc(S(=O)(=O)N3CCOCC3)cc2)c1,-32%,-3%,1,-6,2%,18%
O=C(Nc1nc(-c2ccccc2)cs1)c1ccco1,?,-16%,0,1,10%,26%
Cc1cc(NC(=O)C2CCCN(S(=O)(=O)c3cn(C)cn3)C2)ccc1Br (centres undefined),-2%[12.7 µM],3%,·,·,-9%,26%
Cc1nc(-c2cccc(NC(=O)c3cccc(S(=O)(=O)N4CCCC4)c3)c2)cs1,10µM*,-11%,-19,-26,5%,37%
COc1cccc(C2Nc3cc(Cl)c(S(N)(=O)=O)cc3S(=O)(=O)N2)c1 (centres undefined),1%[59 µM],50µM*,3,3,1%,-16%
COC(=O)CCNC(=O)c1ccc2nc(Cc3ccc(OC)c(OC)c3)oc2c1,7%,-12%,-3,3,10%,17%
Cc1ccc(NC(=O)CN2C(=O)S/C(=C\c3ccccn3)C2=O)cc1,-12%[59 µM],-3%,·,-1,4%,37%
O=C(NCc1ccc(/C=c2\sc3n(c2=O)CCN=3)o1)C(=O)Nc1ccccc1,50µM*,·,·,·,?,·
COc1ccc(/C=N/Nc2cc(N3CCOCC3)ncn2)c(OC)c1,·,-16%,?,-1,5%,46%
Cc1ccc(-c2cn3cccnc3n2)cc1NC(=O)c1ccc(Br)o1,18%[59 µM],6%,-9,-4,12%,23%
Cc1cccnc1NC(=S)NC(=O)c1cccs1,?,22µM*,-3,-1,-28%,-13%
Cc1ccc([N+](=O)[O-])cc1S(=O)(=O)N1CCn2cccc2C1c1ccc(F)c(F)c1 (centres undefined),?,?,·,·,?,-12%
Cc1ccc(C(=O)NC(=O)OCCn2c(C)cnc2[N+](=O)[O-])cc1,7%,-8%,2,8,-2%,27%

# Screening data as filed in PubChem.
